Laboratory results taken from PMC7862700, “An all-to-all approach to the identification of sequence-specific readers for epigenetic DNA modifications on cytosine”.

How the values were obtained:
Assay in all cases: DAPPL (digital affinity profiling via proximity ligation, sequencing); 10 mM Tris-HCl pH 7.5, 50 mM NaCl, 1 mM DTT, 4% glycerol, room temperature, 30 min; GST-TFs on glutathione beads, 16-mer random dsDNA library, 0.1% formaldehyde crosslink after washing; high values mean tight binding
FEV = molecular target: T1, FEV (Homo sapiens, UniProt Q99581 1-238); details: protein: recombinant; tags: N-terminal GST; dsDNA, one strand shown
T1 sequence: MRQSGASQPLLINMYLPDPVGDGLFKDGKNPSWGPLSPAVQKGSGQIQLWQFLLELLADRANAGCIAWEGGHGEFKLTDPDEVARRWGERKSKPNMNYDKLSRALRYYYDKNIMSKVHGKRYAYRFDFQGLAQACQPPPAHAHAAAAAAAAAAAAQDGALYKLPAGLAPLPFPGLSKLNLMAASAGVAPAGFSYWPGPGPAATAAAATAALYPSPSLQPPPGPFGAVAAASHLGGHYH
Procedure, shortened: (§1)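 In yeast, human transcription factors were expressed with a GST fusion, then pulled down on glutathione beads and given DNA barcodes. Pooled with a tag-only sample, they were exposed to 200 nmole of a 16-mer random double-stranded DNA library (Tris/NaCl/DTT/glycerol buffer, room temperature, 30 min), washed, crosslinked with 0.1% formaldehyde, proximity-ligated using BsaI/T4 ligase for 1 h at 37 °C, PCR-amplified and read on an Illumina NextSeq500. Each hexamer's frequency of reads for a factor, divided by the matching frequency for the tag-only sample, gives the binding signal.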

ETV5 = ETV5 (Homo sapiens, UniProt P41161 1-510); details: protein: recombinant; tags: N-terminal GST; dsDNA, one strand shown
Procedure, shortened: as §1

HSF1 = HSF1 (Homo sapiens, UniProt Q00613 1-529); details: protein: recombinant; tags: N-terminal GST; chain copies: 3; dsDNA, one strand shown
Procedure, shortened: as §1

SPIC = molecular target: T2, SPIC (Homo sapiens, UniProt Q8N5J4 1-248); details: protein: recombinant; tags: N-terminal GST; dsDNA, one strand shown
T2 sequence: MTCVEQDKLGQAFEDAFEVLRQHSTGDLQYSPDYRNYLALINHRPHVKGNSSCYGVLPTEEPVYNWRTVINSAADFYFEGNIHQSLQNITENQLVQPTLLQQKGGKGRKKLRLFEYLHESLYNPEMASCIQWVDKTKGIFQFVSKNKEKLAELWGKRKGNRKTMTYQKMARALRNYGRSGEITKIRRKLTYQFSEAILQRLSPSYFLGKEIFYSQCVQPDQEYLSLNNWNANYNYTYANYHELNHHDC
Procedure, shortened: as §1

ELF4 = ELF4 (Homo sapiens, UniProt Q99607 1-663); details: protein: recombinant; tags: N-terminal GST; dsDNA, one strand shown
Procedure, shortened: as §1

ELK4 = molecular target: T3, ELK4 (Homo sapiens, UniProt P28324-2 1-405); details: protein: recombinant; tags: N-terminal GST; dsDNA, one strand shown
T3 sequence: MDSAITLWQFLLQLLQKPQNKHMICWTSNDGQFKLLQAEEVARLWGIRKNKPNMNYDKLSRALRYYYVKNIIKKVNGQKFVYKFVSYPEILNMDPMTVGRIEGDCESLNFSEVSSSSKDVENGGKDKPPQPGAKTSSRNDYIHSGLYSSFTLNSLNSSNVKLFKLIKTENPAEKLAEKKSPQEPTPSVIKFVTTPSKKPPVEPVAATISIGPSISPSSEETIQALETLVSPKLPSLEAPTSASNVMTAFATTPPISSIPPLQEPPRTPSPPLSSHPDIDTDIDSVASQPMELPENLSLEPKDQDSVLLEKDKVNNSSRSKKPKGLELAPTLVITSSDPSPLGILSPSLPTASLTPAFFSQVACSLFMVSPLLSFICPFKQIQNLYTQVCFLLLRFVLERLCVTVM
Procedure, shortened: as §1

ETV2 = molecular target: T4, ETV2 (Homo sapiens, UniProt O00321 1-342); details: protein: recombinant; tags: N-terminal GST; dsDNA, one strand shown
T4 sequence: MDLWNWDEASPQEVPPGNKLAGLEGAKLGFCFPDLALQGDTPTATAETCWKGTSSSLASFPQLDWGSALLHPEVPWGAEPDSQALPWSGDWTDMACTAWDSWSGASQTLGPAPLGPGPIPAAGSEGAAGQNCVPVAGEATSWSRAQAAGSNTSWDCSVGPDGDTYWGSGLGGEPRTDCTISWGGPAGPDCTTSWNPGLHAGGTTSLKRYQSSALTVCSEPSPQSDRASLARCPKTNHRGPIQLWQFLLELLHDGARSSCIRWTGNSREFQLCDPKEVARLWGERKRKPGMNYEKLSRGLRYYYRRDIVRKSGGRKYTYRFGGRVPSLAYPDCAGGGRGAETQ
Procedure, shortened: as §1

ELF3 = molecular target: T5, ELF3 (Homo sapiens, UniProt P78545 1-371); details: protein: recombinant; tags: N-terminal GST; dsDNA, one strand shown
T5 sequence: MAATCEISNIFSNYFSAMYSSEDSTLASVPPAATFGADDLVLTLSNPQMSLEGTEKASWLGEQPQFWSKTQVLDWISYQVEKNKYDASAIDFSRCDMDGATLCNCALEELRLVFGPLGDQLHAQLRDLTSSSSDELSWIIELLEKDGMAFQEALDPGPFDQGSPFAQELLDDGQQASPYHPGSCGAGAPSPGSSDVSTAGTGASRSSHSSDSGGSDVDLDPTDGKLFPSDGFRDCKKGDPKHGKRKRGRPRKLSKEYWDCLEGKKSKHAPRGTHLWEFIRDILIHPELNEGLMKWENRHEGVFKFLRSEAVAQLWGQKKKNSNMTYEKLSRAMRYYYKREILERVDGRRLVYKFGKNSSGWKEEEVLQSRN
Procedure, shortened: as §1

CRX = CRX (Homo sapiens, UniProt O43186 1-299); details: protein: recombinant; tags: N-terminal GST; dsDNA, one strand shown
Procedure, shortened: as §1

ETV1 = ETV1 (Homo sapiens, UniProt P50549 1-477); details: protein: recombinant; tags: N-terminal GST; dsDNA, one strand shown
Procedure, shortened: as §1

ERF = molecular target: T6, ERF (Homo sapiens, UniProt P50548 1-548); details: protein: recombinant; tags: N-terminal GST; dsDNA, one strand shown
T6 sequence: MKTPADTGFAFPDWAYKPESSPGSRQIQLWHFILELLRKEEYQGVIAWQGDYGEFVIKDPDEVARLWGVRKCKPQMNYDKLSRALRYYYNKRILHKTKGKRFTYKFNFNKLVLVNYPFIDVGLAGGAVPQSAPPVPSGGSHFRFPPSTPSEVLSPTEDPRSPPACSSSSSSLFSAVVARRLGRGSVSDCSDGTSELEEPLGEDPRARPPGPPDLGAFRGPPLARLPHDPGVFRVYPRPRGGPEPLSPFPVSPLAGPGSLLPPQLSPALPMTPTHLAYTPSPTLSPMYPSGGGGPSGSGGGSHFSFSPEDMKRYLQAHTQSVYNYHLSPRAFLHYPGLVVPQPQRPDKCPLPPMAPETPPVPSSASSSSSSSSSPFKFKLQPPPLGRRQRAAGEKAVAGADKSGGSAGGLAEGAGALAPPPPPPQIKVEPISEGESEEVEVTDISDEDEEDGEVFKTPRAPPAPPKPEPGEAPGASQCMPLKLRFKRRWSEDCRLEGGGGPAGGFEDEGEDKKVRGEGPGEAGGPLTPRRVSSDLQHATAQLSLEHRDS
Procedure, shortened: as §1

ETV3L = molecular target: T7, ETV3L (Homo sapiens, UniProt Q6ZN32 1-361); details: protein: recombinant; tags: N-terminal GST; dsDNA, one strand shown
T7 sequence: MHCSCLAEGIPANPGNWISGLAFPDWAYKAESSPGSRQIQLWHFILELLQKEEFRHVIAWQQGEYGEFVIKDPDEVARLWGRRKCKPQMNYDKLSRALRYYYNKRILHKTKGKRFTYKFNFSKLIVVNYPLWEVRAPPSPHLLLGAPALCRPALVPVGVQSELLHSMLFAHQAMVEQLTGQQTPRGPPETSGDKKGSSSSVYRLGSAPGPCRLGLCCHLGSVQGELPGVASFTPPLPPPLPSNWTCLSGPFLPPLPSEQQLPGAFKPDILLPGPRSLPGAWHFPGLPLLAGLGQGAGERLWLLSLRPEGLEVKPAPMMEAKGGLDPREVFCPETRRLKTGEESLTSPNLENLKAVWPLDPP
Procedure, shortened: as §1

ETS2 = molecular target: T8, ETS2 (Homo sapiens, UniProt P15036 1-469); details: protein: recombinant; tags: N-terminal GST; dsDNA, one strand shown
T8 sequence: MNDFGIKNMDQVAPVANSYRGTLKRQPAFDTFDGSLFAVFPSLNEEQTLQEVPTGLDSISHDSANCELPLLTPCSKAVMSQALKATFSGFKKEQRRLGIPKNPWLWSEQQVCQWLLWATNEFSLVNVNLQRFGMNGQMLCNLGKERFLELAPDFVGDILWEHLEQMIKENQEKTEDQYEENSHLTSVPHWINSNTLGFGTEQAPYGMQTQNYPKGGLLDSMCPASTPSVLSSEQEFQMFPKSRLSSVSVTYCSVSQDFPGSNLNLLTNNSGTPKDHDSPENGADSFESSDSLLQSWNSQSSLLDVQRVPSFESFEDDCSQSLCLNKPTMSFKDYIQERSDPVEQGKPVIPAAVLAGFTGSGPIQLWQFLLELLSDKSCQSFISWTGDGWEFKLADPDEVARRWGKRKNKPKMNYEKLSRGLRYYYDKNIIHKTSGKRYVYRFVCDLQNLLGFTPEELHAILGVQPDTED
Procedure, shortened: as §1

SPDEF = molecular target: T9, SPDEF (Homo sapiens, UniProt O95238 1-335); details: protein: recombinant; tags: N-terminal GST; dsDNA, one strand shown
T9 sequence: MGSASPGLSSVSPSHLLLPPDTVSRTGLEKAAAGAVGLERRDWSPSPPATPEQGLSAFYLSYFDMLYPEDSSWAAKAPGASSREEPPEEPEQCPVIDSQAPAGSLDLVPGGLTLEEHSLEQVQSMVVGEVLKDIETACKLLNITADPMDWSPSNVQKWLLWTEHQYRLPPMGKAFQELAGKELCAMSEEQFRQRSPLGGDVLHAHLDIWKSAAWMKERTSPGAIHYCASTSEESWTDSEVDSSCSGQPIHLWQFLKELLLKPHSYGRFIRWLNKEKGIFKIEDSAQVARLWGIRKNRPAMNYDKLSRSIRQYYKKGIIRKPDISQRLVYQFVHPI
Procedure, shortened: as §1

ETV7 = molecular target: T10, ETV7 (Homo sapiens, UniProt Q9Y603 1-341); details: protein: recombinant; tags: N-terminal GST; dsDNA, one strand shown
T10 sequence: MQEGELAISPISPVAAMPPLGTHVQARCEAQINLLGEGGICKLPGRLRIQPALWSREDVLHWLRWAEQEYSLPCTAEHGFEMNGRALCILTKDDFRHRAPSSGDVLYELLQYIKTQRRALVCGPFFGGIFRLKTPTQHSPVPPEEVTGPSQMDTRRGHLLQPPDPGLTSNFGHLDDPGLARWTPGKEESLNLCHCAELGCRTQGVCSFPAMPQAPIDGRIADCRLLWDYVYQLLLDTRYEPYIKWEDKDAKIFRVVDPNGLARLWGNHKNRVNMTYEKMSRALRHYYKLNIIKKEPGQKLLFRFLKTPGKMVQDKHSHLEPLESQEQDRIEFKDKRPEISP
Procedure, shortened: as §1

ELF5 = molecular target: T11, ELF5 (Homo sapiens, UniProt Q9UKW6-2 1-255); details: protein: recombinant; tags: N-terminal GST; dsDNA, one strand shown
T11 sequence: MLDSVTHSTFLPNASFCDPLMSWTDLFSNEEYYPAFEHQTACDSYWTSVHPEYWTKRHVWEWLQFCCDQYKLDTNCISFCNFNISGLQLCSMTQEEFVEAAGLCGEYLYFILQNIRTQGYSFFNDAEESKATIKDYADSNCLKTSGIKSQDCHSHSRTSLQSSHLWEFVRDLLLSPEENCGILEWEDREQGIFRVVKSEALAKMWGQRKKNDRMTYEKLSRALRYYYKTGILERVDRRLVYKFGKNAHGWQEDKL
Procedure, shortened: as §1

ETV3 = molecular target: T12, ETV3 (Homo sapiens, UniProt P41162-2 1-143); details: protein: recombinant; tags: N-terminal GST; dsDNA, one strand shown
T12 sequence: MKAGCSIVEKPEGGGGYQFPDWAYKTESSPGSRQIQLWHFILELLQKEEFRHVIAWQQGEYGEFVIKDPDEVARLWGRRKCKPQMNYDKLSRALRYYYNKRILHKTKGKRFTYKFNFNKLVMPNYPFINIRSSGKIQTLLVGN
Procedure, shortened: as §1

ETV6 = ETV6 (Homo sapiens, UniProt P41212 1-452); details: protein: recombinant; tags: N-terminal GST; dsDNA, one strand shown
Procedure, shortened: as §1

ETV5, sequence (P41161 whole entry): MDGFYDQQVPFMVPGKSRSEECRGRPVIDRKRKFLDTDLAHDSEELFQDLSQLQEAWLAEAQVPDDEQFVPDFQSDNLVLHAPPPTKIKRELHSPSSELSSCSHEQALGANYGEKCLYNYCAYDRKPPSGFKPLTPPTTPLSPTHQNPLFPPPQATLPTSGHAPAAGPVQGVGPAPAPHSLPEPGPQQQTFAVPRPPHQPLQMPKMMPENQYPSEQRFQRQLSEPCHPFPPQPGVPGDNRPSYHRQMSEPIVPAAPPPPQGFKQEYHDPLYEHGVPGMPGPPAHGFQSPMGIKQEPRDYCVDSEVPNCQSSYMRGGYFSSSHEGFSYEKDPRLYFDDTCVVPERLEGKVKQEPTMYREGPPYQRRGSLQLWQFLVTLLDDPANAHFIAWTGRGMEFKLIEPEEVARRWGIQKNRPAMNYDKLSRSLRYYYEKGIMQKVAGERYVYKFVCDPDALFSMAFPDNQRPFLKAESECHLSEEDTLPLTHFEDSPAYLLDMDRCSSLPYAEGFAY
ETV1, sequence (P50549 whole entry): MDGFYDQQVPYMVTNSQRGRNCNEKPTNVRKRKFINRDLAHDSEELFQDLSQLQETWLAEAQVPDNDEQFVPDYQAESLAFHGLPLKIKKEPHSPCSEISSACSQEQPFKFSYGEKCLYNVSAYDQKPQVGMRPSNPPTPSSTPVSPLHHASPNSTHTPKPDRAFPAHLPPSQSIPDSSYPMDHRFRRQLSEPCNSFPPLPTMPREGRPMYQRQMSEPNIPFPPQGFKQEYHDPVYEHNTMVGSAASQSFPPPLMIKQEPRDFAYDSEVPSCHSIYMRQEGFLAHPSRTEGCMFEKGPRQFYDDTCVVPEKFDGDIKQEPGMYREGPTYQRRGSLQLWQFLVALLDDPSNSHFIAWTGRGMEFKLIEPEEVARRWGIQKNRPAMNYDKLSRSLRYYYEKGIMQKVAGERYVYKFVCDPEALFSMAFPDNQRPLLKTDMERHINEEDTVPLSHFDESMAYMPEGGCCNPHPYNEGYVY
HSF1, sequence (Q00613 whole entry): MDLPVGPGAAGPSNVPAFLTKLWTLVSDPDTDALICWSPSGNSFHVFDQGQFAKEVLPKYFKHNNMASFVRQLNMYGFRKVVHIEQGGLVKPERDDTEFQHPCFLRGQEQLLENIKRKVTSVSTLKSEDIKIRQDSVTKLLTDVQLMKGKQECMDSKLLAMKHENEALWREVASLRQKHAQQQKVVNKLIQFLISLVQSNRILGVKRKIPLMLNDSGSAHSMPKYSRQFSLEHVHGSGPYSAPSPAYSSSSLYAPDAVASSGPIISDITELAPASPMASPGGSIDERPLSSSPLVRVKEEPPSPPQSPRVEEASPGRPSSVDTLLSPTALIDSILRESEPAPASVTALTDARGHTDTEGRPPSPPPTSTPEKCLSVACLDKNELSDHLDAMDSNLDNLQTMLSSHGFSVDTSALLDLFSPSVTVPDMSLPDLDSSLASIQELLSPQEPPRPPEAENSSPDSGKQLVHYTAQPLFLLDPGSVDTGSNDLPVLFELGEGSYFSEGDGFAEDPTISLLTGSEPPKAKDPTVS
ELF4, sequence (Q99607 whole entry): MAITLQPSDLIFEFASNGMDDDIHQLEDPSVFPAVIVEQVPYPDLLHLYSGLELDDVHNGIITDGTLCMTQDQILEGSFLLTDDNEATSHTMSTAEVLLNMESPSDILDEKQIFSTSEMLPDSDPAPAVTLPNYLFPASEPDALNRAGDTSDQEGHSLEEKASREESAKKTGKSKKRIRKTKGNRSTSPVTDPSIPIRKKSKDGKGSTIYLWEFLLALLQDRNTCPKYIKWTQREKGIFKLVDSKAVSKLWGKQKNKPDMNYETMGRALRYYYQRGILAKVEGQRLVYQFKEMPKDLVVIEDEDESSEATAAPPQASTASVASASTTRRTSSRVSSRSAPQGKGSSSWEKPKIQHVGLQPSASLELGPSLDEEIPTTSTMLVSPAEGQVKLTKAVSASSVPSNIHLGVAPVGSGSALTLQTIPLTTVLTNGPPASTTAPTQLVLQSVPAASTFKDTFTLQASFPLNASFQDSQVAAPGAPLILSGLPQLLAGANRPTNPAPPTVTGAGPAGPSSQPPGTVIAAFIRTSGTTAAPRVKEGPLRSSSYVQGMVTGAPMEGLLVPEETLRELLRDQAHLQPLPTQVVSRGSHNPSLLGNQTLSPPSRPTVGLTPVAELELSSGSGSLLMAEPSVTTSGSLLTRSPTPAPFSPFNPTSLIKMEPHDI
CRX, sequence (O43186 whole entry): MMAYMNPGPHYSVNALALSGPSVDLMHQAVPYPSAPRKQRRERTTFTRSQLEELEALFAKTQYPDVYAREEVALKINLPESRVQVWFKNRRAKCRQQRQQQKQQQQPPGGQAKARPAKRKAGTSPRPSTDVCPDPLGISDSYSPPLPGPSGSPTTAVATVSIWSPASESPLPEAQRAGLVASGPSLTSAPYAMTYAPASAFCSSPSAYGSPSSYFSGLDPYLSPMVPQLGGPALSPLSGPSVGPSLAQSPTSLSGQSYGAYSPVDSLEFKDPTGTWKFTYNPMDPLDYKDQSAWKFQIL
ETV6, sequence (P41212 whole entry): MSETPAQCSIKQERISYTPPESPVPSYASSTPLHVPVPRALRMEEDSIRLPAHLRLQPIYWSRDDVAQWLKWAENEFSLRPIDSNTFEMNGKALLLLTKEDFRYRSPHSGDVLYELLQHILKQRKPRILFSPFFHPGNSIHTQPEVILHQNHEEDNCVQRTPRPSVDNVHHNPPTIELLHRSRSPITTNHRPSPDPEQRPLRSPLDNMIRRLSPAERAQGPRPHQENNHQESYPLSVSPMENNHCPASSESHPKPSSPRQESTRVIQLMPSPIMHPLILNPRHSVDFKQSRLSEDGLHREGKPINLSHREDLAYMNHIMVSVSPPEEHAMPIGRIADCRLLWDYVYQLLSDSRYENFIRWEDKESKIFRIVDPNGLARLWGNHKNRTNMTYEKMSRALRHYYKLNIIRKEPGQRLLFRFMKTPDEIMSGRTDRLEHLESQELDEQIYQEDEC

TTGCAC
binding signal (FEV): 1.24 fold enrichment (6-mer frequency, TF over GST control) | binding signal (ETV5): 1.24 fold enrichment (6-mer frequency, TF over GST control) | binding signal (HSF1): 1.1 fold enrichment (6-mer frequency, TF over GST control) | binding signal (SPIC): 1.07 fold enrichment (6-mer frequency, TF over GST control) | binding signal (ELF4): 1.31 fold enrichment (6-mer frequency, TF over GST control) | binding signal (ELK4): 1.31 fold enrichment (6-mer frequency, TF over GST control) | binding signal (ETV2): 1.22 fold enrichment (6-mer frequency, TF over GST control) | binding signal (ELF3): 1.23 fold enrichment (6-mer frequency, TF over GST control) | binding signal (CRX): 1.11 fold enrichment (6-mer frequency, TF over GST control) | binding signal (ETV1): 1.22 fold enrichment (6-mer frequency, TF over GST control) | binding signal (ERF): 1.3 fold enrichment (6-mer frequency, TF over GST control) | binding signal (ETV3L): 1.38 fold enrichment (6-mer frequency, TF over GST control) | binding signal (ETS2): 1.11 fold enrichment (6-mer frequency, TF over GST control) | binding signal (SPDEF): 1.22 fold enrichment (6-mer frequency, TF over GST control) | binding signal (ETV7): 1.26 fold enrichment (6-mer frequency, TF over GST control) | binding signal (ELF5): 1.22 fold enrichment (6-mer frequency, TF over GST control) | binding signal (ETV3): 1.23 fold enrichment (6-mer frequency, TF over GST control) | binding signal (ETV6): 1.26 fold enrichment (6-mer frequency, TF over GST control)
